Assay results taken from PubChem BioAssay (NCATS).
Where “and” joins values, the source holds several entries; their conditions need not be identical. Equal entries are not always repeated. Inconclusive results are not listed. Calls of active or inactive are those of the source. The call rests on the fitted dose curve; in most records, active means well fitted curve in the direction sought with a large enough effect; inconclusive means small, poorly fitted or top-dose-only effect, or another doubt; inactive means no such curve, though single readings can be large; an effect the other way counts as inactive or inconclusive.

Key:
[1] = Quantitative highthroughput screen to assess conditional lethalithy of NOMO1 cells grown in RPMI1640 with untreated serum (RPMI+s) (AID 1963876); conditions: NOMO1 AML cells in RPMI+serum, CellTiter-Glo viability, 48 h; series mostly up to 45.8 µM; further: nearly all actives have a fitted effect of over 35% in size;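 on viability: 100% = DMSO wells and 0% = empty wells without cells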
Summary of the method: (§1)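 Each medium arm—HPLM with 10% dialyzed FBS, or RPMI1640 with 5 mM glucose and 10% untreated or dialyzed FBS—was screened against an 11-point, 3-fold compound titration for 48 h at 37 °C, with CellTiter-Glo luminescence as endpoint.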

[2] = Quantitative highthroughput screen to assess conditional lethalithy of NOMO1 cells grown in RPMI1640 with dialyzed fetal bovine serum (RPMI+ds) (AID 1963877); conditions: NOMO1 in RPMI+dialyzed FBS viability, ATP luminescence, 48 h; series mostly up to 45.8 µM; further: nearly all actives have a fitted effect of over 30% in size;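 on viability: 100% = DMSO control wells and 0% = empty wells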
Summary of the method: as §1

[3] = Quantitative highthroughput screen to assess conditional lethalithy of NOMO1 cells grown in Human Plasma-Like Medium with dialyzed fetal bovine serum (HPLM+ds) (AID 1963878); conditions: NOMO1 AML cells in HPLM+ds, CellTiter-Glo viability, 48 h; series mostly up to 45.8 µM; further: nearly all actives have a fitted effect of over 35% in size;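 on viability: 100% = DMSO wells and 0% = empty wells on each plate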
Summary of the method: as §1

[4] = Quantitative highthroughput screen to assess conditional lethalithy of P12 Ichikawa cells grown in Human Plasma-Like Medium with dialyzed fetal bovine serum (HPLM+ds) (AID 1963879); conditions: ATP luminescence, 48 h; Potency: viability; series mostly up to 45.8 µM; further: nearly all actives have a fitted effect of over 35% in size
Summary of the method: as §1

[5] = Quantitative highthroughput screen to assess conditional lethalithy of P12 Ichikawa cells grown in RPMI1640 with dialyzed fetal bovine serum (RPMI+ds) (AID 1963880); conditions: ATP luminescence, 48 h; Potency: P12-Ichikawa viability; series mostly up to 45.8 µM; further: nearly all actives have a fitted effect of over 35% in size;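 on viability: 100% = DMSO wells and 0% = empty wells on each plate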
Summary of the method: as §1

[6] = Quantitative highthroughput screen to assess conditional lethalithy of P12 Ichikawa cells grown in RPMI1640 with untreated serum (RPMI+s) (AID 1963881); conditions: ATP luminescence, 48 h; Potency: viability; series mostly up to 45.8 µM; further: nearly all actives have a fitted effect of over 35% in size;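 on viability: 100% = DMSO wells and 0% = empty wells without cells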
Summary of the method: as §1

[7] = Quantitative highthroughput screen to assess conditional lethalithy of SEM cells grown in Human Plasma-Like Medium with dialyzed fetal bovine serum (HPLM+ds) (AID 1963882); conditions: SEM B-ALL cells in HPLM+ds, CellTiter-Glo viability, 48 h; series mostly up to 45.8 µM; further: nearly all actives have a fitted effect of over 35% in size
Summary of the method: as §1

[8] = Quantitative highthroughput screen to assess conditional lethalithy of SEM cells grown in RPMI1640 with unreated serum (RPMI+s) (AID 1963883); conditions: SEM B-ALL cells, CellTiter-Glo viability, 48 h; series mostly up to 45.8 µM; further: nearly all actives have a fitted effect of over 35% in size;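 on viability: 100% = DMSO wells and 0% = empty wells without cells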
Summary of the method: as §1

[9] = Quantitative highthroughput screen to assess conditional lethalithy of SEM cells grown in RPMI1640 with dialyzed fetal bovine serum (RPMI+ds) (AID 1963884); conditions: SEM B-ALL cells, RPMI+dialyzed FBS, CellTiter-Glo viability, 48 h; series mostly up to 45.8 µM; further: nearly all actives have a fitted effect of over 35% in size;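 on viability: 100% = DMSO control wells and 0% = empty wells without cells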
Summary of the method: as §1

[10] = Cellular viability qHTS for adrenocortical cancer (ACC) cell line NCI-H295R (AID 1963990); conditions: CellTiter-Glo ATP luminescence, 48 h; series mostly up to 46.1 µM; further: nearly all actives have a fitted effect of over 60% in size
Summary of the method: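 Compound titrations (up to 46 uM final) are applied to NCI-H295R cultures for 48 h at 37C. Viable cell number is estimated by CellTiter-Glo signal, normalised to DMSO and doxorubicin controls.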

[11] = Cellular viability qHTS for adrenocortical cancer (ACC) cell line SW-13 (AID 1963989); conditions: SW-13 ACC cells viability, CellTiter-Glo, 48 h; activity (max response): stronger effect = lower value; further: nearly all actives have a fitted effect of over 65% in size;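 on activity (max response): cells grown in serum-free medium with ITS supplement; on the % scale 0 is the no-effect control and ±100 the full control effect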
Summary of the method: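 48 h treatment, SW-13 in ITS/DMEM serum-free; doses up to 46 uM; readout CellTiter-Glo luminescence; curve fit four-parameter logistic.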
Potency means the concentration at half of the fitted maximal effect.

O=[N+]([O-])c1cn2c(n1)OC[C@@H](OCc1ccc(OC(F)(F)F)cc1)C2
inactive: Potency [1] | Potency [2] | Potency [3] | Potency [4] | Potency [5] | Potency [6] | Potency [7] | Potency [8] | Potency [9] | Potency [10]

O=C(C[C@@H]1CC=CCCC(=O)O[C@H](c2ccccc2)CNC1=O)NCc1ccc(Cl)cc1
inactive: Potency [1] | Potency [2] | Potency [3] | Potency [4] | Potency [5] | Potency [6] | Potency [7] | Potency [9]

O=C(C=Cc1cccnc1)NCCCCC1CCN(C(=O)c2ccccc2)CC1
active: Potency [1] 0.0059 µM | Potency [2] 0.0033 µM | Potency [3] 0.0026 µM | Potency [4] 0.003 µM | Potency [5] 0.0053 µM | Potency [6] 0.0047 µM | Potency [8] 0.0026 µM | Potency [9] 0.0019 µM

C[C@@]12C(=O)OC(=O)[C@@]1(C)C1CCC2O1
active: Potency [1] 8.33 µM | Potency [2] 7.43 µM | Potency [3] 6.62 µM | Potency [4] 8.33 µM | Potency [5] 9.35 µM | Potency [6] 9.35 µM | Potency [8] 6.62 µM | Potency [9] 5.26 µM

Cn1cc(-c2ccc3nnc(C(F)(F)c4ccc5ncccc5c4)n3n2)cn1
inactive: Potency [1] | Potency [2] | Potency [3] | Potency [4] | Potency [5] | Potency [6] | Potency [7] | Potency [9] | activity (max response) [11] 3.57% | Potency [10]

COC(=O)N1CCN(Cc2cccc(NC(=O)Nc3ccc(C)nc3)c2F)CC1
inactive: Potency [1] | Potency [2] | Potency [3] | Potency [4] | Potency [5] | Potency [6] | Potency [8] | Potency [9] | activity (max response) [11] -16.4% | Potency [10]

C[C@H]1C[C@H]2[C@@H]3CCC4=CC(=O)C=C[C@]4(C)[C@@H]3C(=O)C[C@]2(C)[C@@]1(O)C(=O)CO
active: Potency [8] 20.9 µM | Potency [9] 23.5 µM
inactive: Potency [1] | Potency [2] | Potency [3] | Potency [4] | Potency [5] | Potency [6]

C[C@@H]1[C@H](O)[C@@H](C)C=CC=CC=CC=CC=CC=CC=C[C@H](O[C@@H]2O[C@H](C)[C@H](O)[C@H](N)[C@@H]2O)C[C@@H]2O[C@](O)(C[C@@H](O)C[C@@H](O)[C@H](O)CC[C@@H](O)C[C@@H](O)CC(=O)O[C@H]1C)C[C@H](O)[C@@H]2C(=O)O
inactive: Potency [1] | Potency [2] | Potency [3] | Potency [4] | Potency [5] | Potency [6] | Potency [8]

CC[C@H]1OC(=O)[C@H](C)C(=O)[C@H](C)[C@@H](O[C@H]2O[C@H](C)C[C@H](N(C)C)[C@@H]2O)[C@](C)(OC)C[C@@H](C)C(=O)[C@H](C)[C@H]2N(CCCCn3cnc(-c4cccnc4)c3)C(=O)O[C@]12C
inactive: Potency [1] | Potency [2] | Potency [3] | Potency [4] | Potency [5] | Potency [6] | Potency [8] | Potency [9]

CNC(=O)c1ccc(N2C(=S)N(c3ccc(C#N)c(C(F)(F)F)c3)C(=O)C2(C)C)cc1F
inactive: Potency [1] | Potency [2] | Potency [3] | Potency [4] | Potency [5] | Potency [6] | Potency [7] | Potency [8] | activity (max response) [11] -1.24% | Potency [10]

Cc1cc(OCCCc2c(C(=O)O)n(Cc3cccnc3)c3c(-c4c(COc5ccc(N6CCN([S+](C)(=O)[O-])CC6)cc5)nn(C)c4C)cccc23)cc(C)c1Cl
active: Potency [9] 18.7 µM
inactive: Potency [1] | Potency [2] | Potency [3] | Potency [4] | Potency [5] | Potency [6] | Potency [7]

Cc1ccc(NC(=O)c2cccc(N(C)C)c2)cc1NC(=O)c1ccc(O)cc1
inactive: Potency [1] | Potency [2] | Potency [3] | Potency [4] | Potency [5] | Potency [6] | Potency [7] | Potency [8] | Potency [9] | Potency [10]

Cc1coc2c1C(=O)C(=O)c1c-2ccc2c(C)cccc12
inactive: Potency [1] | Potency [2] | Potency [3] | Potency [4] | Potency [5] | Potency [6] | Potency [7] | Potency [9]

c1ccc(CNc2nc(N3CCOc4ccccc43)nc3c2CCCC3)cc1
inactive: Potency [1] | Potency [2] | Potency [3] | Potency [4] | Potency [5] | Potency [6] | Potency [7] | Potency [9]

Clc1cccc(-n2nnnc2NCc2ccccc2Oc2ccccn2)c1Cl
inactive: Potency [1] | Potency [2] | Potency [3] | Potency [4] | Potency [5] | Potency [6] | Potency [7] | Potency [8] | Potency [10]

N[C@@H](Cc1c[nH]c2ccc(O)cc12)C(=O)O
inactive: Potency [1] | Potency [2] | Potency [3] | Potency [4] | Potency [5] | Potency [6] | Potency [7] | activity (max response) [11] 10.6% | Potency [10]

CCCNS(=O)(=O)Nc1ncnc(OCCOc2ncc(Br)cn2)c1-c1ccc(Br)cc1
inactive: Potency [1] | Potency [2] | Potency [3] | Potency [4] | Potency [5] | Potency [7] | Potency [10]

CCOC(=O)c1c(C)n(C)c2ccc(O)cc12
inactive: Potency [1] | Potency [2] | Potency [3] | Potency [4] | Potency [6] | Potency [7] | Potency [8] | Potency [9] | activity (max response) [11] 5.26% and -18.4% | Potency [10]

C=CC(=O)Nc1cccc(Nc2nc(NC3CCC(N(C)C)CC3)nc3c2ncn3C(C)C)c1 (centres undefined)
active: Potency [1] 2.96 µM | Potency [2] 2.35 µM | Potency [3] 2.35 µM | Potency [4] 3.32 µM | Potency [6] 3.32 µM | Potency [7] 1.05 µM | Potency [8] 2.09 µM | Potency [9] 1.05 µM

C[C@]12CCC(=O)C=C1[C@@H]1CC1[C@H]1[C@H]3[C@@H]4C[C@H]4[C@@]4(CCC(=O)O4)[C@@]3(C)CC[C@H]12 (some centres undefined)
inactive: Potency [1] | Potency [2] | Potency [3] | Potency [4] | Potency [6] | Potency [7] | Potency [8] | Potency [9]

Clc1ccc(C(c2ccccc2Cl)C(Cl)Cl)cc1 (centres undefined)
active: Potency [10] 13 µM
inactive: Potency [1] | Potency [2] | Potency [3] | Potency [4] | Potency [5] | Potency [6] | activity (max response) [11] -27.3%

CC(C)(C)c1cc(C(=O)O)c(NC(=O)Nc2ccc3[nH]ncc3c2)s1
inactive: Potency [1] | Potency [2] | Potency [3] | Potency [4] | Potency [6] | Potency [7] | Potency [8] | Potency [9] | activity (max response) [11] -7.47% | Potency [10]

CCN(C(=O)c1c(O)c2c(Cl)cccc2n(C)c1=O)c1ccccc1
active: Potency [1] 1.66 µM | Potency [2] 2.64 µM | Potency [3] 1.32 µM | Potency [4] 3.32 µM | Potency [5] 1.66 µM | Potency [7] 0.59 µM | Potency [8] 0.332 µM | Potency [9] 0.418 µM | Potency [11] 7.94 µM

N#CC(=C(O)c1ccc(Cl)cc1Cl)c1nc2cc(Cl)ccc2c(=O)[nH]1
inactive: Potency [1] | Potency [2] | Potency [3] | Potency [4] | Potency [5] | Potency [7] | Potency [8] | Potency [9]

O=Nc1c(-c2c(O)[nH]c3cc(Br)ccc23)[nH]c2ccccc12
active: Potency [1] 14.8 µM | Potency [2] 10.5 µM | Potency [3] 5.9 µM | Potency [4] 4.18 µM | Potency [6] 4.69 µM | Potency [7] 0.833 µM | Potency [8] 0.743 µM | Potency [9] 0.833 µM | Potency [11] 11.2 µM | Potency [10] 10 µM

CCN1CCN(C(=O)N[C@H](C(=O)N[C@@H]2C(=O)N3C(C(=O)O)=C(CSc4nnnn4C)CS[C@@H]23)c2ccc(O)cc2)C(=O)C1=O
inactive: Potency [1] | Potency [2] | Potency [3] | Potency [4] | Potency [6] | Potency [7] | Potency [8] | Potency [9]

O=C1NC(=O)C(=Cc2ccc(-c3ccc(F)cc3O)o2)S1
active: Potency [2] 10.5 µM | Potency [6] 6.62 µM
inactive: Potency [1] | Potency [3] | Potency [4] | Potency [7] | Potency [8]

Cc1c(O)cccc1C(=O)N[C@@H](CSc1ccccc1)[C@H](O)CN1C[C@H]2CCCC[C@@H]2C[C@@H]1C(=O)NC(C)(C)C
inactive: Potency [1] | Potency [2] | Potency [3] | Potency [4] | Potency [5] | Potency [7] | Potency [8] | Potency [9]

C[C@]12CC[C@@H]3c4ccc(O)cc4CC[C@H]3[C@H]1[C@@H](O)[C@@H](O)[C@H]2O
inactive: Potency [1] | Potency [2] | Potency [3] | Potency [4] | Potency [5] | Potency [6] | activity (max response) [11] -1.98% | Potency [10]

CC(C=CC=C(C)C=CC1=C(C)CCCC1(C)C)=CC=CC=C(C)C=CC=C(C)C=CC1=C(C)CCCC1(C)C
inactive: Potency [1] | Potency [2] | Potency [3] | Potency [4] | Potency [6] | Potency [7] | Potency [8] | Potency [9]

O=C(NC[C@H](O)CN1CCc2ccccc2C1)c1cc(NC2COC2)ncn1
inactive: Potency [1] | Potency [2] | Potency [3] | Potency [4] | Potency [5] | Potency [6] | activity (max response) [11] -16.9% | Potency [10]
